Assay outcomes (PubChem)
An excerpt weighted towards active compounds, which were near 0.87% of everything screened.
TDP1 inh: blocks human tyrosyl-DNA phosphodiesterase 1 | AID 485290 | Potency, µM (titrated, usually from 130 µM), without a hit: at the top dose activity change, negative = inhibition, hits mostly inhibitors | recombinant TDP1, AlphaScreen DNA substrate cleavage | Q9NUW8 | 0.28% of 350,000 active; further: nearly all actives have a fitted effect of over 40% in size
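Enzyme-compound mixtures sat 15 min at room temperature, followed by a 5 min reaction with 15 nM final substrate and 10 min with AlphaScreen beads. Recombinant human Tdp1 was used at 1 nM final.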
APEX1 inh: blocks human APE1 abasic DNA cleavage | 0.35% of 350,000 active | P27695 | Potency, µM (series often up to 65.8 µM), without a hit: at the highest dose activity change, negative = inhibition, actives largely listed as inhibitors | recombinant APE1, TAMRA/BHQ-2 abasic DNA cleavage fluorescence;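 further: plate controls were vehicle for no effect and reference inhibitor for full effect; nearly all actives have a fitted effect of over 55% in size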
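Measures dequenching upon AP-site incision of a 5'-TAMRA/3'-BHQ-2 THF-containing duplex, 50 nM; human APE1 0.75 nM after 15 min room-temperature exposure to compound; kinetic three-point read at one-minute spacing.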
RECQ1 inh-1: blocks DNA unwinding by human RECQ1. RECQ1 DNA unwinding, red fluorescence kinetic read. Potency, µM (series often up to 57.3 µM), inactives show at the highest dose activity, negative = inhibition, actives largely listed as inhibitors. 0.54% of 240,000 active;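 further: plate controls were vehicle for no effect and no enzyme for full effect; nearly all actives have a fitted effect of over 30% in size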
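50 nM RECQ1T1 preincubated 15 min with compound in Tris pH 8.0 buffer with MgCl2, DTT, Tween-20 and 2.5 ug/ml poly(dI-dC); started with 200 nM TAMRA/BHQ-2 forked duplex and 2 mM ATP. Unwinding read as fluorescence (525/598 nm), two reads 2 h apart.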
BLM inh: blocks DNA unwinding by human BLM helicase; Potency, µM (doses to about 56.1 µM), for inactives: at the top dose activity change, negative = inhibition, usual class: inhibitors; AID 2528; 0.2% of 350,000 active; recombinant BLM DNA unwinding, fluorescence dequenching; P54132;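 further: plate controls were vehicle for no effect and no enzyme for full effect; nearly all actives have a fitted effect of over 35% in size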
GCN5L2 inh: inhibitors of human GCN5L2 histone acetyltransferase; Potency, µM (titrated, usually from 58.9 µM), for the others: at the top dose activity change, negative = inhibition, actives largely listed as inhibitors; GCN5L2 HAT assay, ThioGlo1 CoA-SH fluorescence; AID 504327; 0.21% of 390,000 active
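GCN5L2 (20 nM) in 50mM HEPES pH 7.5, 0.1mM EDTA, 0.01% Tween-20 preincubated 15 min with compounds at room temperature. Reaction started with H3(1-25) 75uM, acetyl-CoA 70uM, ThioGlo1 50uM; CoA-thiol fluorescence (Ex340/Em540) read at 0 and 20 min.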
RGS4 inhibitor: human RGS4 inhibition. P49798. 0.039% of 390,000 active. Transcreener GDP fluorescence polarization, RGS4-accelerated GTP hydrolysis. Potency, µM (top dose mostly 114 µM), for the others: top-dose activity change, negative = inhibition, hits mostly inhibitors; further: nearly all actives have a fitted effect of over 75% in size
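MLSMR compounds (23 nl, pin-transferred) preincubated 10 min at room temperature with a 500nM (2x) first reagent, then RGS4 at 900nM (2x) plus Transcreener GDP mix added; fluorescence polarization (620/688 nm) read before and after 90 min at 30 °C.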
RECQ1 conf: confirmation of human RECQ1 helicase inhibitors | shares compounds with RECQ1 inh-1 | RECQ1 helicase DNA unwinding, fluorescence | Potency, µM (top dose mostly 229 µM), for the others: top-dose activity change, negative = inhibition, hits mostly inhibitors | 28% of 610 active | AID 2708; further: nearly all actives have a fitted effect of over 45% in size
ADP FP counter: ADP displacement flagged in RECQ1 inhibitor counter-screen; AID 2711; shares compounds with RECQ1 inh-1; ADP fluorescence polarization displacement counterscreen; 27% of 530 active; Potency, µM (series often up to 228 µM), inactives show top-dose activity change, negative = inhibition, hits mostly inhibitors; further: nearly all actives have a fitted effect of over 45% in size
RECQ1 inh-2: RECQ1 helicase inhibition confirmed, round 2; shares compounds with RECQ1 inh-1; recombinant RECQ1 DNA unwinding, red fluorescence; Potency, µM (highest dose often 119 µM), without a hit: at the top dose activity, negative = inhibition, hits mostly inhibitors; 15% of 1,100 active; AID 504841; further: nearly all actives have a fitted effect of over 50% in size
* = called active by the depositor; i = inactive; ? = inconclusive; nt = no result given; [ ] = remark or other dose. The call rests on the fitted dose curve; in most records, active means well fitted curve in the direction sought with a large enough effect; inconclusive means small, poorly fitted or top-dose-only effect, or another doubt; inactive means no such curve, though single readings can be large; an effect the other way counts as inactive or inconclusive. Unless noted, on the % scale 0 is the no-effect control and ±100 the full control effect; potency means the concentration at half of the fitted maximal effect.

SMILES	TDP1 inh	APEX1 inh	RECQ1 inh-1	BLM inh	GCN5L2 inh	RGS4 inhibitor	RECQ1 inh-2	others
Cc1oc(C)c2c(=O)ccc3c(c12)OC(N)=C(C#N)C3c1ccccc1 (stereo not drawn)	-6%	11%	?	-2%	2%	?	-12%
CCCSC1=N/C(=C\c2ccc([N+](=O)[O-])o2)C(=O)S1	?	22µM*	13µM*	4%	?	?	?	RECQ1 conf=-5%[114 µM]
CCN(CC)c1cccc(OC2=NS(=O)(=O)c3ccccc32)c1	10%	15%	?	-4%	-3%	-28%	-22%
Cc1ccc(-n2c(=O)c(C#N)cc3c(=O)n4ccccc4nc32)cc1	2%	?	35µM*	-3%	30%	-11%	1%
CCN(CC)S(=O)(=O)c1cccc(N=NC2=C(O)CCCC2=O)c1	3%	-2%	?	-5%	-9%	-15%	nt
Cc1ccc(S(=O)(=O)Nc2cccc3ccc(C)nc23)cc1	16%	-6%	i	2%	nt	nt	nt
O=C(CSc1nnc(-c2ccccc2)o1)c1nnc(-c2ccccc2)o1	9%	2%	?	-17%	-13%	?	-22%
CC/C(=C/c1sc2ccc(C)cc2[n+]1CCCS(=O)(=O)[O-])SC	-2%	-10%	?	-3%	-13%	-16%	-4%
COc1cc(F)c(S(=O)(=O)N2CCN(S(=O)(=O)c3cccc(NC(C)=O)c3)CC2)c(F)c1	2%	nt	nt	nt	nt	nt	nt
Nc1ncnc2c1ncn2COC(CO)CO	0%	nt	nt	nt	nt	14%	nt	RECQ1 conf=-6%[69.1 µM]
COC1=C(Nc2ccc(O)cc2)C(=O)c2ccccc2C1=O	7%	?	?	-10%	2%	-17%	-10%
O=S(=O)(c1cccc(O)c1)N1CCN(S(=O)(=O)c2c(F)cccc2F)CC1	1%	nt	nt	nt	nt	nt	nt
COC(=O)CSc1nnc(CNc2ccc(Cl)cc2)n1Cc1ccccc1	2%	10%	0%	-2%	-4%	25%	nt
Nc1ccc(N2CCCCCC2)cc1	-5%	?	14µM*	-12%	-6%	nt	nt	RECQ1 conf=-3%[114 µM]
CSc1ccc(CCNC(=O)CN2C(=O)c3cccnc3Oc3ccc(C)cc32)cc1	7%	13%	nt	-4%	-3%	26%	nt
O=S(=O)(c1ccc2c(c1)OCCO2)N1CCN(S(=O)(=O)c2cc(F)c(Br)cc2F)CC1	0%	nt	nt	nt	nt	nt	nt
Cc1nn(Cc2c(Cl)cccc2Cl)c(C)c1C(=O)NCc1ccc(C)n1C	4%	-4%	?	-5%	-12%	3%	-9%
COc1ccc(OC)c(NC(=O)C(OC(=O)CNC(=O)c2ccccc2)c2ccccc2)c1 (stereo not drawn)	1%	nt	nt	nt	nt	nt	nt
CC(=O)NC(=S)Nc1ccc(NC(=S)NC(=O)/C=C/c2ccco2)cc1	nt	?	?	-29%	-24%	-38%	-19%
O=[N+]([O-])c1cc(F)c2cccnc2c1O	11%	-5%	?	?	-6%	-46%	20%
CCC[C@H](NC(=O)[C@H](Cc1ccc(O[S+](=O)([O-])O)cc1)NC(=O)OC(C)(C)C)C(=O)NCC(=O)N[C@@H](Cc1c[nH]c2ccccc12)C(=O)N[C@@H](CCC)C(=O)N[C@@H](CC(=O)OCCc1ccccc1)C(=O)O	3%	-2%	-11%	-1%	-5%	nt	nt
CC1(C)CC(=O)/C(=C(\O)CCCN2C(=O)c3ccccc3C2=O)C(=NCC(=O)O)C1	0%	15%	i	0%	-3%	-5%	nt	RECQ1 conf=-2%;ADP FP counter=2%
O=c1c2cc(N3CCOCC3)ccc2[nH]c(=S)n1Cc1ccc(Cl)cc1	-2%	2%	-4%	-9%	-20%	-22%	nt
O=C(NCc1n[nH]c(=S)n1-c1cccc(C(F)(F)F)c1)c1ccc(S(=O)(=O)N2CCCC2)cc1	3%	25%	i	-1%	-6%	-24%	nt	RECQ1 conf=-4%;ADP FP counter=8%
COc1ccc(C2=Nn3c(nnc3-c3ccccc3Cl)SC2)cc1O[C@H]1CCOC1	nt	-8%	nt	nt	nt	nt	nt
SMILES	TDP1 inh	APEX1 inh	RECQ1 inh-1	BLM inh	GCN5L2 inh	RGS4 inhibitor	RECQ1 inh-2	others
O=C(CCS(=O)(=O)c1ccc(Br)cc1)NCc1cccs1	22µM*	?	?	1%	-1%	3%	?
CC(C)CNC(=O)COC(=O)c1c2c(nc3ccccc13)/C(=C\c1cccs1)CC2	nt	nt	nt	nt	nt	-14%	nt
O=C(Cn1nc(C(=O)O)c2ccccc2c1=O)Nc1nc(-c2ccccc2)cs1	-5%	-4%	i	-9%	-1%	24%	nt	RECQ1 conf=2%;ADP FP counter=7%
O=C(Nc1ccc(S(=O)(=O)Nc2nccs2)cc1)c1cccc(F)c1	nt	13%	nt	-2%	-5%	-1%	nt
CCNc1ccc(C(=O)OCC(=O)NCCN2C(=O)CSC2=O)cc1[N+](=O)[O-]	1%	3%	?	0%	-15%	20%	5%
Cc1cccc(N2CCN(C(=O)Cc3ccc(-n4c(=O)[nH]c5ccsc5c4=O)cc3)CC2)c1C	5%	17%	-10%	2%	-2%	-3%	nt	RECQ1 conf=-10%;ADP FP counter=21%
O=S1(=O)N=C(Oc2ccc(Cl)cc2)c2ccccc21	-2%	nt	nt	nt	nt	nt	nt
COc1ccc(CCn2c(=S)[nH]c3cc(C(=O)N4CCOCC4)ccc3c2=O)cc1OC	-3%	17%	35µM*	-6%	-1%	-1%	-48%
CCOC(=O)c1ccc(CC(=O)c2ccc(O)c(O)c2O)o1	nt	?	1.4µM*	-6%	-12%	?	nt	RECQ1 conf=5%[114 µM];ADP FP counter=2%[91.9 µM]
CCCCOC(=O)CSC1=C(C#N)C(c2ccccc2OC)C(C#N)C(=O)N1 (stereo not drawn)	10%	-4%	14µM*	-5%	-24%	-35%	?
O=C(CSc1ncnc2scc(-c3ccccc3)c12)N1CCN(Cc2ccc3c(c2)OCO3)CC1	8%	0%	13µM*	-17%	?	?	-24%	RECQ1 conf=?
Cc1ccc(NS(=O)(=O)c2ccc3c(c2)CCCC(=O)N3)cc1C	0%	nt	nt	nt	nt	nt	nt
